Results taken from the OligoGym collection.

molecular target: GLA; test: pooled miR-30 sensor sort-seq; sequence = guide strand; conditions: shRNA
Also: reference of the scale not given here.

**Q.** TTTTATTTCCAACATCTGCATA was tested. Which sensor-assay potency score (higher = more potent) did it give?
**A.** -1.26

**Q.** AACTGTCACAGTAACAACCATC was tested. Which sensor-assay potency score (higher = more potent) did it give?
**A.** -1.1

**Q.** With TTTAGCAGATCTACTCCCCAGT as the sequence, how does the sensor-assay potency score (higher = more potent) read?
**A.** -0.498

**Q.** How did the sensor-assay potency score (higher = more potent) turn out when TTAACCTTGAAGTCCATTCATA was run?
**A.** -0.885

**Q.** For TTACTTGCTGATTCCAGCTGAG, which sensor-assay potency score (higher = more potent) is on record?
**A.** 0.0513

**Q.** Which sensor-assay potency score (higher = more potent) does the source give for TTATGTGACTTCTTAACCTTGA here?
**A.** 0.747

molecular target: GLCE; test: as above; conditions: shRNA

**Q.** Which sensor-assay potency score (higher = more potent) does the source give for TAAAAGGTCAAACTTGACCTTC here?
**A.** -0.602

**Q.** With TTATTTTGAACATCGGCACTGG as the sequence, how does the sensor-assay potency score (higher = more potent) read?
**A.** 0.23

**Q.** Which sensor-assay potency score (higher = more potent) does the source give for TACCATACTGTTATCATCGAGT here?
**A.** 0.0428

**Q.** TCAAACTTGACCTTCATCCAGA was tested. Which sensor-assay potency score (higher = more potent) did it give?
**A.** -0.0575

**Q.** For TAAAAAGTTGAACACAGTCTGC, which sensor-assay potency score (higher = more potent) is on record?
**A.** -0.82

**Q.** With TTACCTTTTGCAATCAACCTAA as the sequence, how does the sensor-assay potency score (higher = more potent) read?
**A.** 0.22

**Q.** For TTTGTTAACAGATAGGCCCTGA, which sensor-assay potency score (higher = more potent) is on record?
**A.** 0.615

**Q.** Which sensor-assay potency score (higher = more potent) does the source give for TAACATGTGCACATTGTGCTTA here?
**A.** 0.792

**Q.** With TTTAACATCAAAGTGAACTCAA as the sequence, how does the sensor-assay potency score (higher = more potent) read?
**A.** 0.589

**Q.** TAACATATGGTATATAACCCAC was tested. Which sensor-assay potency score (higher = more potent) did it give?
**A.** -0.994

**Q.** With TTGCATATAGTATTTGATCTAA as the sequence, how does the sensor-assay potency score (higher = more potent) read?
**A.** -0.789

**Q.** With TTACTAGCCAATCACTAGCAGC as the sequence, how does the sensor-assay potency score (higher = more potent) read?
**A.** -1.01

molecular target: GLI3; test: as above; conditions: shRNA

**Q.** With TTTGGTCATAGAACTGACCAGA as the sequence, how does the sensor-assay potency score (higher = more potent) read?
**A.** -0.608

**Q.** With TTTCGTGTCTTGCTGACTGAAG as the sequence, how does the sensor-assay potency score (higher = more potent) read?
**A.** -0.362

**Q.** TTTTTCTTTTCAGTGGTCGTGG was tested. Which sensor-assay potency score (higher = more potent) did it give?
**A.** 0.0526

**Q.** With TTGTGTCACTGAGCTGTCCTGA as the sequence, how does the sensor-assay potency score (higher = more potent) read?
**A.** -0.401

**Q.** TATACTACCTCCATCGGTCAGA was tested. Which sensor-assay potency score (higher = more potent) did it give?
**A.** -0.385

**Q.** Which sensor-assay potency score (higher = more potent) does the source give for TTGATCTTGGACCTCTTGTTGT here?
**A.** -0.765

**Q.** How did the sensor-assay potency score (higher = more potent) turn out when TTTGAGTGTAACAATACTGATT was run?
**A.** -0.904

**Q.** How did the sensor-assay potency score (higher = more potent) turn out when TTGTCGGCTTAGGATCTGCTGA was run?
**A.** -0.967

**Q.** TCTGATGATAGTATTCTGCTGG was tested. Which sensor-assay potency score (higher = more potent) did it give?
**A.** 0.381

**Q.** For TTGAGAATCGTGACCAAGGAGT, which sensor-assay potency score (higher = more potent) is on record?
**A.** -0.494

molecular target: GLIPR2; test: as above; conditions: shRNA

**Q.** For TTTCCTGTCTGATCATAGGATG, which sensor-assay potency score (higher = more potent) is on record?
**A.** -0.835

**Q.** With TCATTGACAACATTCCCCGCTG as the sequence, how does the sensor-assay potency score (higher = more potent) read?
**A.** -0.0819

**Q.** Which sensor-assay potency score (higher = more potent) does the source give for TTATAGTTCTTGATTTCACTGT here?
**A.** 0.709

**Q.** How did the sensor-assay potency score (higher = more potent) turn out when TTCTTGATTTCACTGTACCATC was run?
**A.** -1.16

**Q.** Which sensor-assay potency score (higher = more potent) does the source give for TATCTGGCCACCACAAAGGAGG here?
**A.** -1.73

**Q.** TGCTTGAGGATCCTCGTGCTGG was tested. Which sensor-assay potency score (higher = more potent) did it give?
**A.** -0.832

**Q.** How did the sensor-assay potency score (higher = more potent) turn out when ATAGTTCTTGATTTCACTGTAC was run?
**A.** 0.205

**Q.** How did the sensor-assay potency score (higher = more potent) turn out when ATCTTCTTGGTGTTCTTCCATA was run?
**A.** -1.63

**Q.** Which sensor-assay potency score (higher = more potent) does the source give for TATAGTTCTTGATTTCACTGTA here?
**A.** 0.562

**Q.** TTCTTGCAGAGCTTCAGTGGGG was tested. Which sensor-assay potency score (higher = more potent) did it give?
**A.** -0.474

**Q.** TTCTTCCATACCATGGCCGTGA was tested. Which sensor-assay potency score (higher = more potent) did it give?
**A.** -1.01

**Q.** TTGACAACATTCCCCGCTGGGA was tested. Which sensor-assay potency score (higher = more potent) did it give?
**A.** -0.899
